The text below walks through data of PubChem BioAssay AID624287 (National Center for Advancing Translational Sciences (NCATS), 2012).

Hit rate of the full screen: of about 340,000 compounds, about 420 (0.12%) were called active. A call without a number means that no potency is given here. Inconclusive results (about 10%) are left out. Only a selection was taken, and actives are over-represented in it overall. A number with no mark means an inactive call. Calls come from the whole dose curve; as a rule, active = well fitted activation curve with a large enough effect; inconclusive = small, poorly fitted or top-dose-only effect, or another doubt; inactive = no such curve, though single readings can be large or run the other way; cell line not stated here.
Potency is the fitted concentration of half-maximal effect.

This assay is described as follows: qHTS for Agonist of gsp, the Etiologic Mutation Responsible for Fibrous Dysplasia/McCune-Albright Syndrome: qHTS.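 For activation (cAMP increase): phosphodiesterase inhibitor Ro 20-1724 added with compounds to block cAMP breakdown.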 Note: nearly all actives have a fitted effect of over 60% in size. Conditions: gsp mutant cells, cAMP HTRF, 30 min; series mostly up to 76.9 µM. The source says:
McCune-Albright syndrome (MAS) is a rare disease caused by somatic mutations in Gsgsp), a widely expressed protein central in signal transduction from G-coupled protein receptors (GPCRs). The disease symptoms are diverse, owing to the fact that the patients are mosaics with varying degrees of tissue involvement. Greater than 90% of the mutations in Gs in MAS occur at the R201 position and are equally divided between R201H and R201C. The R201 residue is central in the intrinsic GTPase activity of Gs and the H and C mutations lead to loss of, or impairment of, the GTPase activity. The intrinsic GTPase activity is necessary to terminate the interaction between Gs and adenylate cyclase, and to terminate the cAMP-mediated signaling of the given GPCR pathway. Thus, these activating mutations lead to ligand-independent activation of GPCR pathways. The tissue phenotype is determined by the role of Gs in the function of a given cell, and excess Gs/cAMP signaling in that cell. For example, pituitary somatotrophs overproduce growth hormone in a growth hormone releasing hormone-independent fashion, and gigantism/acromegaly ensues. Skeletal stem cells in the bone marrow behave as if they are under constant parathyroid hormone stimulation and fail to differentiate into osteoblasts and osteocytes, and proliferate as immature osteogenic cells and lead to the marrow fibrosis of fibrous dysplasia of bone. The goal of this project is to identify molecules with stimulatory activity at gsp mutations that will not only allow for in-depth study of the underlying molecular and cellular pathophysiology, but also serve as compounds from which drugs to treat FD/MAS can be developed NIH Chemical Genomics Center [NCGC] NIH Molecular Libraries Probe Centers Network [MLPCN] MLPCN Grant: IRP-FT-DE-2011-01 Assay Submitter (PI): Michael Collins, NIDCR
1.#Seed 2000 cells/well in 6 ul DMEM 10% FBS, 1% Pen/Strep, 0.5 mg/ml G418 2.#Incubate 16-24 hr at 37C, 5% CO2, 95% humidity 3.#Aspirate leaving 1 ul residual volume 4.#Dispense 5 ul/well DPBS + 1 mM CaCl2, 0.5 mM MgCl2, 0.05% BSA, 0.005% Tween 20 5.#Aspirate leaving 2 ul residual volume 6.#Dispense 23 nl/well compounds in DMSO 7.#Dispense 1 ul/well 300 uM Ro-20174 in DMEM 10% FBS 8.#Incubate 30 min at 37C, 5% CO2, 95% humidity 9.#Dispense 1.5 ul/well HTRF reagent: cAMP-d2 in lysis buffer 10.#Dispense 1.5 ul/well HTRF reagent: anti-cAMP antibody-K in lysis buffer 11.#Incubate 30 min at room temperature 12.#Detect HTRF signal using EnVision plate reader
Turning to `O=C(O)C1=C(C(=O)O)C2CCC1C2`, the Potency entry is “inactive”.
The same measure, in the same setting: the value for `COc1ccc(NC(=O)CCCOc2ccc(C(C)=O)cc2)cc1S(=O)(=O)N1CCCCC1` was “inactive”.
For the molecule `Cc1cnc(NC(=O)Cn2cnc3c2c(=O)n(C)c(=O)n3C)s1`, the activation (cAMP increase) is 0.329% [at 15.4 µM].
Turning to `COc1cc2c(cc1OC)CN(C(C)C(=O)Nc1cccc(S(=O)(=O)N3CCOCC3)c1)CC2` (stereo unspecified), the Potency was 10 µM (active).
Take `CCCCCCN1C[C@@H](O)[C@H](n2cc(COC(=O)c3ccccc3)nn2)C[C@@H]1c1ccc(Cl)cc1`: the Potency result was “inactive”.
In the case of `Cc1ccc2cccc([N+](=O)[O-])c2n1`, the Potency entry was “inactive”.
Still for that read-out and setting: the value for `CCOc1ccc(-c2nnc3ccc(SC)nn23)cc1` was “inactive”.
Still for that read-out and setting: the value for `CCc1cc(C(=O)N(CC)CC(=O)Nc2c(F)cccc2F)sc1C` was “inactive”.
For the molecule `CC1(c2cccc(N)c2)OCCO1`, the Potency result was “inactive”.
As to `CC(=O)Nc1ccc2c3c(ccc([N+](=O)[O-])c13)CC2`, the Potency entry is “inactive”.
Still for that read-out and setting: the value for `CN(C)C(CNC(=O)c1cccc(S(=O)(=O)N2CCc3ccccc3C2)c1)c1ccccc1` (stereo unspecified) was “inactive”; that for `CCCCCC(=O)N1C[C@H](O)[C@@H](n2cc(COC(=O)c3ccccc3)nn2)C[C@@H]1c1ccc(C)cc1` was “inactive”.
Same read-out and setting: the value for `CCCCN(C(C)=O)c1ccc2c(c1)C1CC2CCN1Cc1ccccc1` (stereo unspecified) was “inactive”.
Same read-out and setting: the value for `CCc1noc(C)c1C(=O)OCC(=O)c1ccc(NC(=O)CC(C)C)cc1` was “inactive”.
As for `CNC(=O)C1CN(C(=O)c2cccc(S(=O)(=O)N3CCc4ccccc43)c2)c2ccccc2O1` (stereo unspecified), the Potency result is “inactive”.
In the case of `CC(C)c1cc(C(=O)NC2CCCCCC2)c2ccccc2n1`, the Potency result is “inactive”.
Same read-out and setting: the value for `COc1ccc(-c2ccc(CN3C(C(C)C)C(=O)N(Cc4cn(CC5CCCCC5)nn4)CCS3(=O)=O)cc2)cn1` (stereo unspecified) was “inactive”; that for `CCN1CCN(CCNC(=O)c2ccc3c(c2)NC(=O)/C(=C\c2cccc(Cl)c2)S3)CC1` was “inactive”; that for `c1ccc2c(c1)nnn2-c1ccncc1` was “inactive”.
Still for that read-out and setting: the value for `COc1cc2c(cc1OC)C1C(=O)c3cc(OS(C)(=O)=O)c(OC)cc3C1N(C)C2=O` (stereo unspecified) was “inactive”.
With `CC1(C)CN(CCc2ccccc2)C(=O)[C@H]1CC(=O)Nc1ccc(Br)cc1`, the Potency entry is “inactive”.
Regarding `COC(=O)C(Cc1c[nH]c2ccccc12)NC(=O)CCNC(=O)c1ccco1` (stereo unspecified), the Potency result is “inactive”.
For `CCN(CC)C(=O)C1=C(C)N(Cc2ccc(F)cc2)C(=O)C(CC(=O)NCc2cccc3ccccc23)C1` (stereo unspecified), the Potency result is “inactive”.
The same measure, in the same setting: the value for `Cc1ccc(S(=O)(=O)N2C[C@]3(O)C[C@@H]4C(=O)N(c5ccccc5)C(=O)[C@@H]4C[C@]3(OC(=O)NC3CC3)C2)cc1` was “inactive”; that for `CCc1cccc(CC)c1N1C(=O)CC(Sc2ccccc2N)C1=O` (stereo unspecified) was “inactive”.
Still for that read-out and setting: the value for `Cc1ccc(NC(=O)Cn2sc3ccccc3c2=O)cc1` was “inactive”.
